Results: PubChem BioAssay (NCI)
This is part of a sample that, as a whole, favours compounds with a hit. Of some 83,000 tested, about 20% had one in any assay.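 Treatment: one concentration, 48 hours, 96-well format. Scoring: percent growth, with anything below 10 considered active.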 A number with no mark means an inactive call. Active and inactive are the calls of the source.

Columns and labels:
Experiment in all cases: NCI-60 one-dose screen, 48 h (100 = growth as untreated, 0 = no growth, -100 = all killed)
NCI-H322M lung = conditions: 10 µM unless noted
HOP-62 NSCLC = conditions: 10 µM unless noted
NCI-H522 lung = conditions: 10 µM unless noted
A549/ATCC NSCLC = conditions: 10 µM unless noted
K-562 leukemia = conditions: 10 µM unless noted
SNB-19 CNS = conditions: 10 µM unless noted
LOX IMVI melanoma = conditions: 10 µM unless noted
SK-MEL-28 melanoma = conditions: 10 µM unless noted
SN12C renal = conditions: 10 µM unless noted
CAKI-1 renal = conditions: 10 µM unless noted
CCRF-CEM leukemia = conditions: 10 µM unless noted
SR leukemia = conditions: 10 µM
RPMI-8226 leukemia = conditions: 10 µM unless noted
OVCAR-4 ovarian = conditions: 10 µM unless noted
IGROV1 ovarian = conditions: 10 µM
HS 578T breast = conditions: 10 µM unless noted
BT-549 breast = conditions: 10 µM
EKVX NSCLC = conditions: 10 µM unless noted

`O=[N+]([O-])c1ccc(/C=C/C=C/c2ccc(S(=O)(=O)F)cc2)c(Cl)c1` showed a growth (NCI-H322M lung) of 94.7%, a growth (HOP-62 NSCLC) of 99.9% and a growth (NCI-H522 lung) of 83.8%. The growth (A549/ATCC NSCLC) was 98.6%, the growth (K-562 leukemia) was 96.1% and the growth (SNB-19 CNS) was 94.3%. It also gave a growth (LOX IMVI melanoma) of 102%, a growth (SK-MEL-28 melanoma) of 98.6% and a growth (SN12C renal) of 96.7%. The growth (CAKI-1 renal) was 98.3%, the growth (CCRF-CEM leukemia) was 85.8% and the growth (SR leukemia) was 77.9%. It also gave a growth (RPMI-8226 leukemia) of 93.4%, a growth (OVCAR-4 ovarian) of 87.5% and a growth (IGROV1 ovarian) of 104%. The growth (HS 578T breast) was 111% and the growth (BT-549 breast) was 100%.
`c1ccc([As]=[As]c2ccccc2)cc1` (centres undefined) was tested, and the growth (NCI-H322M lung) was -40.5% (active), the growth (HOP-62 NSCLC) was -54.4% (active) and the growth (A549/ATCC NSCLC) was -22.8% (active). For the same compound, the growth (K-562 leukemia) was -60.2% (active), the growth (SNB-19 CNS) was 20.5% and the growth (LOX IMVI melanoma) was -74.5% (active). The growth (SK-MEL-28 melanoma) was -25.5% (active), the growth (SN12C renal) was -20.9% (active) and the growth (CAKI-1 renal) was -51.4% (active). For the same compound, the growth (SR leukemia) was -47.5% (active), the growth (RPMI-8226 leukemia) was -47.4% (active) and the growth (OVCAR-4 ovarian) was 7.07% (active). For the same compound, the growth (IGROV1 ovarian) was -84.1% (active), the growth (HS 578T breast) was 37.8% and the growth (BT-549 breast) was -96.5% (active).
`CCCCCCCC(=O)OCC/C=C/C1OC1C1OC(=O)/C=C\C=C\c2nc(oc2C)/C=C(/C)CCC2OC2C1OC(=O)NC(C)=O` (centres undefined) was tested, and the growth (NCI-H322M lung) was 15.6%, the growth (HOP-62 NSCLC) was -11.6% (active) and the growth (NCI-H522 lung) was -80.3% (active). The growth (A549/ATCC NSCLC) was 5.19% (active), the growth (SNB-19 CNS) was -56.8% (active) and the growth (SK-MEL-28 melanoma) was -15.3% (active). The growth (EKVX NSCLC) was -5.8% (active), the growth (CAKI-1 renal) was -6.91% (active) and the growth (RPMI-8226 leukemia) was -55.7% (active). The growth (OVCAR-4 ovarian) was 8.12% (active), the growth (IGROV1 ovarian) was -10.2% (active) and the growth (HS 578T breast) was -1.2% (active). For the same compound, the growth (BT-549 breast) was -2.38% (active).
With `CC1(C)CC(=O)CC(C)(C)N1N=O` the growth (NCI-H322M lung) was 121%, the growth (HOP-62 NSCLC) was 97.3% and the growth (A549/ATCC NSCLC) was 107%. It also gave a growth (K-562 leukemia) of 111%, a growth (SNB-19 CNS) of 107% and a growth (LOX IMVI melanoma) of 97.1%. For the same compound, the growth (SK-MEL-28 melanoma) was 109%, the growth (EKVX NSCLC) was 112% and the growth (SN12C renal) was 106%. For the same compound, the growth (CAKI-1 renal) was 99.9%, the growth (SR leukemia) was 109% and the growth (OVCAR-4 ovarian) was 113%. It also gave a growth (IGROV1 ovarian) of 122%.
In the case of `O=C1NC(=O)C(=Cc2cn(Cc3ccccc3)c3ccccc23)C(=O)N1`, the growth (NCI-H322M lung) is reported as 81.7%, the growth (HOP-62 NSCLC) is reported as 73.9% and the growth (NCI-H522 lung) is reported as 102%. For the same compound, the growth (K-562 leukemia) was 63.5%, the growth (LOX IMVI melanoma) was 83.4% and the growth (SK-MEL-28 melanoma) was 98%. The growth (EKVX NSCLC) was 63.7%, the growth (SN12C renal) was 88.8% and the growth (CAKI-1 renal) was 62.4%. The growth (CCRF-CEM leukemia) was 98.1%, the growth (SR leukemia) was 71.4% and the growth (RPMI-8226 leukemia) was 75.7%. The growth (OVCAR-4 ovarian) was 68.3%, the growth (IGROV1 ovarian) was -26.7% (active) and the growth (HS 578T breast) was 78%. For the same compound, the growth (BT-549 breast) was 77.6%.
In the case of `C[C@@H]1O[C@@H](O[C@H]2CC[C@@]3(C)[C@H](CCC4[C@@H]3C(O)C[C@]3(C)[C@@H](c5ccc(=O)oc5)CC[C@]43O)C2)[C@H](O)[C@H](O)[C@H]1O` (some centres undefined), the growth (NCI-H322M lung) is reported as -73.9% (active), the growth (HOP-62 NSCLC) is reported as -100% (active) and the growth (NCI-H522 lung) is reported as -87% (active). For the same compound, the growth (A549/ATCC NSCLC) was -83.6% (active), the growth (SNB-19 CNS) was -91.1% (active) and the growth (LOX IMVI melanoma) was -55.8% (active). For the same compound, the growth (SK-MEL-28 melanoma) was -96.1% (active), the growth (EKVX NSCLC) was -58.3% (active) and the growth (SN12C renal) was -25.3% (active). For the same compound, the growth (CAKI-1 renal) was -68.7% (active), the growth (OVCAR-4 ovarian) was -92.9% (active) and the growth (IGROV1 ovarian) was -62.9% (active). The growth (HS 578T breast) was -9.52% (active).
Compound `COC(=O)C1CC2c3ccccc3C1c1ccccc12` (centres undefined) has a growth (NCI-H322M lung) of 98.8%, a growth (HOP-62 NSCLC) of 91.3% and a growth (A549/ATCC NSCLC) of 98.2%. For the same compound, the growth (K-562 leukemia) was 102%, the growth (SNB-19 CNS) was 117% and the growth (LOX IMVI melanoma) was 94.7%. For the same compound, the growth (SN12C renal) was 97.7%, the growth (CAKI-1 renal) was 76.5% and the growth (SR leukemia) was 93.9%. It also gave a growth (RPMI-8226 leukemia) of 82.1%, a growth (OVCAR-4 ovarian) of 106% and a growth (IGROV1 ovarian) of 96.6%. For the same compound, the growth (BT-549 breast) was 120%.
For `C=C=[CH][Sn]([c]1ccccc1)([c]1ccccc1)[c]1ccccc1`, the growth (NCI-H322M lung) was -15.6% (active), the growth (HOP-62 NSCLC) was -63.6% (active) and the growth (NCI-H522 lung) was -69.4% (active). The growth (A549/ATCC NSCLC) was -58.7% (active), the growth (SNB-19 CNS) was -50% (active) and the growth (LOX IMVI melanoma) was -77.2% (active). For the same compound, the growth (EKVX NSCLC) was -32.7% (active), the growth (SN12C renal) was -73.5% (active) and the growth (CAKI-1 renal) was -40.4% (active). The growth (CCRF-CEM leukemia) was -0.102% (active), the growth (RPMI-8226 leukemia) was -17.5% (active) and the growth (OVCAR-4 ovarian) was -40.2% (active). The growth (IGROV1 ovarian) was -22.2% (active), the growth (HS 578T breast) was 27% and the growth (BT-549 breast) was -34.9% (active).
With `CC(=O)O[C@H]1CC[C@H]2[C@@H]3CC[C@H]4CC=C(C)C[C@]4(C)[C@H]3CC[C@]12C` the growth (NCI-H322M lung) was 104%, the growth (HOP-62 NSCLC) was 98.9% and the growth (NCI-H522 lung) was 92.4%. It also gave a growth (A549/ATCC NSCLC) of 107%, a growth (LOX IMVI melanoma) of 102% and a growth (SK-MEL-28 melanoma) of 112%. The growth (EKVX NSCLC) was 116%, the growth (SN12C renal) was 101% and the growth (CAKI-1 renal) was 50.7%. For the same compound, the growth (CCRF-CEM leukemia) was 108%, the growth (RPMI-8226 leukemia) was 109% and the growth (OVCAR-4 ovarian) was 104%. The growth (IGROV1 ovarian) was 107%, the growth (HS 578T breast) was 109% and the growth (BT-549 breast) was 107%.
Compound `CCOc1cc(/C=N\Nc2nnc(C)n2N)c(C)cc1N(CCCl)CCCl` has a growth (NCI-H322M lung) of 11.3%, a growth (HOP-62 NSCLC) of 22.6% and a growth (NCI-H522 lung) of 15%. The growth (A549/ATCC NSCLC) was 14.5%, the growth (K-562 leukemia) was 7.77% (active) and the growth (SK-MEL-28 melanoma) was 37.4%. For the same compound, the growth (SN12C renal) was 17.3%, the growth (CAKI-1 renal) was 11.8% and the growth (CCRF-CEM leukemia) was 4.43% (active). For the same compound, the growth (SR leukemia) was -12.6% (active), the growth (RPMI-8226 leukemia) was -37.9% (active) and the growth (OVCAR-4 ovarian) was 14.6%. The growth (HS 578T breast) was 14.6% and the growth (BT-549 breast) was 17%.
